# From PubChem BioAssay AID763 (NMMLSC, 2007)
# Activity calls are given as the source filed them. The rule behind the calls is not given here.
# Biological target: fMet-Leu-Phe receptor (Homo sapiens) (UniProt P21462)
# Experiment: human FPR1 ligand displacement single-point test – cell-based, single concentration, selectivity assay for FPRL1 ligand SAR project, SAR follow-up (AID 763)
# Conditions: FPR1-expressing cells, fluorescent ligand binding inhibition, hits give high values; at 5.4 µM unless noted
# fMet-Leu-Phe receptor (Homo sapiens), sequence (P21462 whole entry, looked up): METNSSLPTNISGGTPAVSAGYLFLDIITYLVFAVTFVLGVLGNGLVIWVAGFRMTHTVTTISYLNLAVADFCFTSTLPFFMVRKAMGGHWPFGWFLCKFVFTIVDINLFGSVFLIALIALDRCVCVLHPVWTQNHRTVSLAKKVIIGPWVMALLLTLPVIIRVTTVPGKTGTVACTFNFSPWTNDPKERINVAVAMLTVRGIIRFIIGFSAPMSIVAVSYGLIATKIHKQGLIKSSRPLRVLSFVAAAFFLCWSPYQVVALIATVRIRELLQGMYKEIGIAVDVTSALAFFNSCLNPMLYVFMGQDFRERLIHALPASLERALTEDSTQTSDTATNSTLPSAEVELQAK
row,SMILES,inhibition
1,O=C(N1CCN(c2nc(-c3ccccc3)c3ccccc3n2)CC1)C(F)(F)F,5.9% [at 5.8 µM] (inactive)
2,O=C(O)CCCC(=O)N1CCN(c2nc(-c3ccccc3Cl)c3cc(Br)ccc3n2)CC1,1.9% [at 4.3 µM] (inactive)
3,COc1ccc(-c2cn3cccnc3n2)cc1NC(=O)c1cccc(C)c1,-4.1% [at 6.2 µM] (inactive)
4,CCOC(=O)N1CCN(c2nc(-c3cccc(OC)c3)cc(C(F)(F)F)n2)CC1,-33.9% (inactive)
5,O=C(c1cccc(F)c1)N1CCN(c2nc(-c3ccc(F)cc3)cc(C(F)(F)F)n2)CC1,-0.1% [at 5 µM] (inactive)
6,CCOC(=O)N1CCN(c2nc(-c3ccccc3Cl)c3cc(Br)ccc3n2)CC1,1.8% [at 4.7 µM] (inactive)
7,O=C(O)/C=C\C(=O)N1CCN(c2nc(-c3ccccc3)c3cc(Br)ccc3n2)CC1,-5.7% [at 4.8 µM] (inactive)
8,COc1ccc(-c2cc(C(F)(F)F)nc(N3CCN(c4ccccc4)CC3)n2)cc1OC,54.8% [at 5 µM] (active)
9,CCOCC(=O)Nc1cc(-c2cn3cccnc3n2)ccc1OC,2.3% [at 6.8 µM] (inactive)
10,O=C(O)CCC(=O)N1CCN(c2nc(-c3ccccc3)c3cc(Br)ccc3n2)CC1,-0.5% [at 4.7 µM] (inactive)
11,Cc1ccc2nc(N3CCN(c4ccccc4Cl)CC3)nc(-c3ccccc3)c2c1,-6% (inactive)
12,COc1ccc(-c2cn3cccnc3n2)cc1NC(=O)CCC1CCCCC1,-4.2% [at 5.9 µM] (inactive)
13,COc1cccc(-c2cc(C(F)(F)F)nc(N3CCN(C(c4ccccc4)c4ccccc4)CC3)n2)c1,2.6% [at 4.4 µM] (inactive)
14,CCCCN1CCN(c2nc(-c3ccccc3)c3cc(C)ccc3n2)CC1,-1.5% [at 5.6 µM] (inactive)
15,CN1CCN(c2nc(-c3ccccc3)c3cc(Cl)ccc3n2)CC1,6.1% [at 6.6 µM] (inactive)
16,COc1ccc(-c2cn3cccnc3n2)cc1NC(=O)Cc1cccc(C)c1,4.7% [at 6 µM] (inactive)
17,O=C(O)CCC(=O)N1CCN(c2nc(-c3ccccc3Cl)c3cc(Br)ccc3n2)CC1,2.5% [at 4.4 µM] (inactive)

row,SMILES,inhibition
1,COc1ccc(-c2cn3cccnc3n2)cc1NC(=O)c1ccccc1Br,0.1% [at 5.3 µM] (inactive)
2,COc1ccc(CC(=O)Nc2cc(-c3cn4cccnc4n3)ccc2OC)cc1,-1.7% [at 5.7 µM] (inactive)
3,CCOC(=O)N1CCN(c2nc(-c3ccccc3)c3cc(C)ccc3n2)CC1,-2.1% [at 5.9 µM] (inactive)
4,CC(=O)N1CCN(c2nc(-c3ccccc3)c3ccccc3n2)CC1,2.3% [at 6.7 µM] (inactive)
5,COc1ccc(-c2cc(-c3ccc(F)cc3)nc(N3CCN(C)CC3)n2)cc1,-4.8% [at 5.9 µM] (inactive)
6,O=C(O)/C=C/C(=O)N1CCN(c2nc(-c3ccccc3)c3ccccc3n2)CC1,2.4% [at 5.7 µM] (inactive)
7,Cc1ccc(-c2cn3cccnc3n2)cc1NC(=O)C(C)C,3.7% [at 7.6 µM] (inactive)
8,Clc1ccc2nc(N3CCN(c4ccccc4)CC3)nc(-c3ccccc3)c2c1,1.7% [at 5.5 µM] (inactive)
9,COc1ccc(-c2cc(C(F)(F)F)nc(N3CCN(C(c4ccccc4)c4ccccc4)CC3)n2)cc1OC,-2.6% [at 4.2 µM] (inactive)
10,FC(F)(F)c1cc(-c2ccc(Cl)cc2)nc(N2CCN(C(c3ccccc3)c3ccccc3)CC2)n1,2.8% [at 4.4 µM] (inactive)
11,FC(F)(F)c1cc(-c2ccccc2)nc(N2CCN(c3cccc(Cl)c3)CC2)n1,-2.5% [at 5.3 µM] (inactive)
12,COc1ccc(-c2cn3cccnc3n2)cc1NC(=O)COc1ccccc1,5.8% [at 5.9 µM] (inactive)
13,CN1CCN(c2nc(-c3ccccc3)cc(C(F)(F)F)n2)CC1,-5.9% [at 6.9 µM] (inactive)
14,COc1ccc(-c2nc(N3CCN(Cc4ccc(Cl)cc4)CC3)[nH]c(=O)c2C#N)cc1,-5.9% [at 5.1 µM] (inactive)
15,CC(N)C(=O)N1CCN(c2nc(-c3ccccc3)c3cc([N+](=O)[O-])ccc3n2)CC1 (stereo not drawn),-1.4% [at 5.5 µM] (inactive)
16,Clc1ccccc1-c1nc(N2CCN(c3ccccc3)CC2)nc2ccc(Br)cc12,1.5% [at 4.6 µM] (inactive)
